Sampled rows, rich in hits. Any-hit rate of the full collection: about 1.3%.
CCHF vOTU inh: blocks the CCHF virus ovarian tumor domain protease | CCHFV vOTU protease, Pep-AMC fluorescence | inhibition, % at 11.5 µM | 0.55% of 370,000 active; in the data active = inhibition above about 30%; also: 0% = vehicle wells with enzyme and 100% = no enzyme wells
PriA SSB inh: K. pneumoniae PriA-SSBct interaction inhibition | AID 1272365 | AlphaScreen SSBct-PriA binding, biotinylated peptide | inhibition, % at 33 µM | 0.6% of 430,000 active; in the data active = inhibition mostly above about 37%, no sharp cut-off; inactive = mostly below about 20%;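 also: plate controls were negative control peptide for no effect and reference peptide for full effect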
Mtb hypoxia inh: inhibitors of hypoxia-regulated fluorescent reporter in Mycobacterium tuberculosis; M. tuberculosis hypoxia-regulated fluorescent reporter, fluorescence; fluorescence inhibition, % (test concentration not listed); 0.1% of 300,000 active; AID 1159583; in the data active = fluorescence inhibition mostly above about 23%, no sharp cut-off; inactive = mostly below about 17%
SARS 3CLpro inh-1: SARS-CoV 3CLpro protease inhibition. recombinant SARS-CoV 3CLpro, quenched FRET peptide cleavage. inhibition, % at 6 µM. 0.14% of 290,000 active. AID 1706; in the data active = inhibition above about 12%
VHR inh abs: blocks human VHR1 dual specificity phosphatase. recombinant VHR phosphatase, pNPP absorbance. inhibition, % at 13.3 µM. 0.52% of 290,000 active. AID 1654; in the data active = inhibition above about 50%
Target sequence (P51452 whole entry, looked up): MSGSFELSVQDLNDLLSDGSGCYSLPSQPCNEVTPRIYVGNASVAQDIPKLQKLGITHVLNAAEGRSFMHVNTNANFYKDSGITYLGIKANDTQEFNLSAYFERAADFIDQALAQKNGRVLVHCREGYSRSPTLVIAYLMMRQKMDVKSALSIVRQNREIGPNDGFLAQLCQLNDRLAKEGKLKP
SARS 3CLpro inh-2: SARS 3CLpro inhibition, confirmation assay | shares compounds with SARS 3CLpro inh-1 | QFRET protease activity assay | inhibition, % at 6 µM | 36% of 380 active | AID 1879; in the data active = inhibition above about 13%
Numbers without * were called inactive; i = inactive; · = no result shown.

SMILES | CCHF vOTU inh | PriA SSB inh | Mtb hypoxia inh | SARS 3CLpro inh-1 | VHR inh abs | SARS 3CLpro inh-2
Cc1cc(C)cc(NC(=O)Cn2cnc3c(sc4cccc(F)c43)c2=O)c1 | · | -2 | · | · | · | ·
CC(=O)N(C)c1ccc(NS(=O)(=O)c2cc(Cl)ccc2Cl)cc1 | -10 | -16 | 6 | 14* | 20 | -2
O=C(Oc1cccnc1)c1ccccc1[N+](=O)[O-] | 2 | 0 | 7 | 20* | -7 | 51*
O=C(Oc1ccc(Br)cc1C(=O)/C=C/c1ccccc1F)c1ccco1 | 8 | -3 | -3 | 22* | · | 43*
CC(C)(C)[C@@H](O)CCNC(=O)C(=O)Nc1ccccc1 | · | -15 | · | · | · | ·
c1ccc(CCNc2nc(-c3ccccn3)cs2)cc1 | 2 | 20 | 1 | -3 | 10 | ·
COc1ccc(CC(=O)Nc2ccc(S(N)(=O)=O)cc2)cc1C | · | -17 | · | · | · | ·
CCn1c(C=Cc2ccccc2)nc2ccccc2c1=O | · | · | 10 | · | · | ·
CC1=Nc2cccc3cccc(c23)N1C | 3 | 7 | · | 13* | -4 | -5
COC(=O)c1cc2sccc2n1CC(=O)Nc1ccc(OC)c(OC)c1OC | 1 | 0 | -10 | 14* | 16 | -4
O=C(NCc1ccc2[nH]c3c(c2c1)CCCC3)C1c2ccccc2Oc2ccccc21 | · | 6 | · | · | · | ·
CN(C)CC1CSCCCN1C(=O)CCn1ccc(=O)[nH]c1=O (stereo not given) | · | -1 | · | · | · | ·
CSc1nsc(NC(=O)OCc2ccc(Cl)cc2)n1 | -1 | -41 | 6 | 13* | -2 | 3
Cc1cccc(Nc2nnc(SCC(=O)Nc3ncc(C(F)(F)F)cc3Cl)s2)c1C | -8 | 3 | · | 13* | -2 | 3
Cc1sc(NC(=O)CCl)c(C(=O)c2ccccc2)c1C | 15 | 15 | 14 | 14* | 9 | 36*
CCCCOc1ccc(CONS(=O)(=O)c2ccc(NC(C)=O)cc2)cc1Cl | -5 | -8 | -2 | 19* | -1 | 8
O=C(CNS(=O)(=O)c1cccc(Cl)c1)NC[C@H]1CCCN1c1nc2ccccc2o1 | · | 4 | · | · | · | ·
O=C(CCSc1ccc(F)cc1)Nc1nccs1 | · | -17 | · | · | · | ·
NC(=O)CCn1c(C(=O)c2ccc(Cl)cc2)c2ccccc2[n+]1[O-] | -2 | -18 | 8 | 46* | -22 | 48*
O=[N+]([O-])c1cnccc1Nc1ccccc1 | -10 | 1 | 6 | -8 | 12 | ·
O=C(N/C(=C/c1ccc(Br)cc1)C(=O)N1CCOCC1)c1ccco1 | -1 | -16 | -1 | -2 | 0 | ·
CC1CN(C(C)C)C(=S)N(c2ccccc2)C1=O (stereo not given) | 16 | -21 | 6 | · | · | ·
O=C(NCCc1ccccc1)C(=O)NCC1OCCN1S(=O)(=O)c1ccc2c(c1)OCCO2 (stereo not given) | -2 | -4 | -7 | 15* | -7 | 0
COc1ccc(C(=O)Oc2cccnc2)cc1 | 15 | -1 | · | 25* | 14 | 39*
O=C(NCCn1cnc2ccsc2c1=O)c1ccsc1 | · | -6 | · | · | · | ·
SMILES | CCHF vOTU inh | PriA SSB inh | Mtb hypoxia inh | SARS 3CLpro inh-1 | VHR inh abs | SARS 3CLpro inh-2
O=C(Cn1nnc(-c2ccccc2NC(=O)c2ccccc2F)n1)NCc1ccco1 | 11 | -5 | · | 12* | 8 | 1
COc1ccccc1N1CCN(S(=O)(=O)c2ccc(F)c(C)c2)CC1 | · | 10 | · | · | · | ·
CC(C)Oc1ccc(/C=N/NC(=O)c2nnn(-c3nonc3N)c2CN(C)c2ccccc2)cc1 | 13 | · | · | 14* | 9 | 5
COc1cc(/C=C2/SC(=S)N(CC(=O)O)C2=O)ccc1OC(=O)c1cccs1 | 20 | -1 | 7 | -1 | 28 | ·
CC(=O)c1ccc(S(=O)(=O)NCCC(=O)NCCc2c[nH]c3ccccc23)cc1 | -7 | 4 | -11 | · | · | ·
O=C(Nc1nc(-c2cccc([N+](=O)[O-])c2)cs1)c1cccc([N+](=O)[O-])c1C(=O)O | 8 | 2 | -1 | 17* | -5 | 5
O=Nc1c(O)c2ccccc2c2ccccc12 | 0 | 29 | 11 | · | · | ·
O=C(c1ccc(CNS(=O)(=O)c2ccccc2)cc1)N1CCN(c2ccccn2)CC1 | 4 | 3 | · | 0 | 3 | ·
CSc1ccccc1OCc1cc(C(=O)N(C)Cc2cnccn2)no1 | -3 | -1 | -6 | 14* | -4 | 1
FC(F)(F)c1cccc(NC(=S)NNC(=S)NCc2ccccc2)c1 | 24 | 8 | -6 | 14* | -4 | 2
COc1ccccc1CC1(C)C(=O)Nc2ccc(S(=O)(=O)NC3CCCCC3)cc21 (stereo not given) | 24 | · | · | · | · | ·
CCN(c1ccc(OC)cc1)S(=O)(=O)c1nnc(NC(=O)COc2ccc(C)cc2)s1 | · | -10 | 9 | 13* | -9 | 1
CC(C)Oc1ccc(CNC(=O)C2CCN(C(=O)N3CCOc4ccccc43)CC2)cc1 | 0 | -11 | -4 | -3 | 6 | ·
CC(C)CNS(=O)(=O)c1ccc(CCC(=O)Nc2cc(Cl)ccc2Oc2ccccc2)cc1 | 17 | -2 | · | 12* | 22 | 1
Cc1ccc2c(CC(=O)NCc3c(F)cccc3F)cc(=O)oc2c1 | · | 0 | · | · | · | ·
COc1ccc(-c2cc(N)n(S(=O)(=O)c3c(F)c(F)c(F)c(F)c3F)n2)cc1OC | -7 | 2 | 5 | 14* | 22 | 2
Cc1cc(C)nc(NS(=O)(=O)c2ccc(NC(=O)c3cc(-c4ccccc4)nc4ccccc34)cc2)n1 | 21 | 18 | 12 | 6 | 12 | ·
COC(=O)Nc1ccc(OCC(=O)N2CCOCC2)cc1 | -9 | 21 | -3 | 4 | -7 | ·
CCOC(=O)Cn1nc(C)c2cnn(C(C)(C)C)c2c1=O | · | -7 | · | · | · | ·
Cc1ccc(C)c(OC(C)C(=O)Nc2nccs2)c1 (stereo not given) | 3 | -10 | -14 | 13* | 19 | 0
CC(C)C[C@H](NC(=O)c1nc[nH]c1C(=O)NCc1ccc(CNC(=O)OC(C)(C)C)cc1)C(=O)OC(C)(C)C | 22 | 1 | · | 14* | 24 | 13*
Cc1ccc(-n2nnnc2CNC(=O)COc2ccc(Cl)cc2Cl)cc1C | · | -7 | · | · | · | ·
COc1cccc(N2C(=O)/C(=C/c3ccc(C)o3)C(=O)NC2=S)c1 | -16 | 2 | 16 | 13* | -16 | -4
Cc1cc(=O)oc2cc(NC(=O)c3ccccc3OC(F)F)ccc12 | -35 | -9 | 10 | 13* | 7 | -2
CN(C)S(=O)(=O)c1cccc(NC(=S)N/N=C/c2cc(Br)ccc2O)c1 | 13 | · | · | 15* | 9 | 5
SMILES | CCHF vOTU inh | PriA SSB inh | Mtb hypoxia inh | SARS 3CLpro inh-1 | VHR inh abs | SARS 3CLpro inh-2
Cc1cc(OC(=O)c2ccccc2I)c([N+](=O)[O-])c(=O)[nH]1 | · | -7 | · | · | · | ·
Cc1ccccc1Nc1nnc(SCC(=O)Nc2ncc(C(F)(F)F)cc2Cl)s1 | 8 | 0 | 6 | 20* | -12 | -4
CNC(=O)N(O)C1N(/N=C/c2cccs2)C(=S)SC1(C)C (stereo not given) | -7 | i | · | 13* | -5 | 2
CN(C)c1nc(N)nc(-c2nc3ccccc3s2)n1 | 1 | -3 | 16 | 13* | 6 | -6
Cn1c(=O)cc2c3c(c(Br)ccc31)C(=O)c1ccccc1-2 | · | -28 | · | · | · | ·
CC(C)(C)C1CCc2onc(C(=O)Nc3cccnc3)c2C1 (stereo not given) | -6 | -18 | 0 | 14* | 11 | 7
